# In publication PMC5540273 (PLoS ONE, 2017):
# Key:
# [1] = test system: CLK2
# [2] = test system: CLK4
# [3] = test system: CSK
# [4] = test system: CSNK1G1
# [5] = test system: CSNK1G2
# 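Note: kd values determined as follow-up on hits from a single-replicate KINOMEscan panel screen.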
smiles,measurement,setting,value
CSc1ccc(NC2=C(c3ccccc3Cl)C(=O)NC2=O)cc1 [SB-342411],Kd,[1],0.46 µM
CN1c2ccc(-c3ccc(C(=O)NCCO)cc3)cc2-c2[nH]ncc2S1(=O)=O,Kd,[1],0.7 µM
Fc1cccc(COc2ccc(Nc3ncnc4sc(-c5ccc[nH]5)cc34)cc2Cl)c1 [GW707818],Kd,[2],> 10 µM
c1ccc(-c2ccc3c(-c4ccnc(Nc5ccc6c(c5)OCCO6)n4)cnn3n2)cc1 [GW818941],Kd,[3],> 10 µM
Cc1ccc(C)c(NC(=O)NCCNc2ccnc(Nc3ccc(F)cc3)n2)c1 [GSK1379878],Kd,[3],> 10 µM
COC(=O)c1c(-c2ccccc2)c2cc(Cl)ccc2c(=O)n1Cc1ccc(S(C)(=O)=O)cc1,Kd,[4],> 10 µM
Nc1nc(-c2ccc3c(N)n[nH]c3c2)cc(N2CCC[C@@H](C(=O)Nc3ccccc3)C2)n1.O=C(O)C(F)(F)F.O=C(O)C(F)(F)F [GSK2288359],Kd,[5],> 10 µM
O=C(Nc1ccccc1F)NC1CCN(c2ccnc(Nc3ccc(F)cc3)n2)C1 (centres unmarked) [GSK1379722],Kd,[5],> 10 µM
